Screening data from PubChem.
Only a selection was taken, and hits are over-represented in it overall.
Tg IFNy HTS – T. gondii growth inhibition with IFN-gamma, primary screen, cell-based; Toxoplasma gondii growth in IFN-gamma-treated host cells; active compounds read low; activity change, negative = inhibition, % (test concentration not listed); 3.8% of 69,000 active; AID 1259416, 2018; in the data active means activity change below about -70%, passing the limit was not always enough;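 further: host cells are HeLa cells infected with Toxoplasma gondii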
* marks the source's active call; other numbers are inactive results; i = inactive; ! = not active in a repeat.

SMILES	Tg IFNy HTS
Cn1cnnc1Sc1cc(C#N)c(C#N)cc1Sc1nncn1C	-41
CNC(=O)c1ccc(-c2cccc3ccccc23)o1	21
CCCCSC(=S)NC1CCS(=O)(=O)C1 (centres undefined)	4
CCN(CC)C(=O)c1cc(C)nc2c1c(=O)n(Cc1nc(-c3ccc(OC)cc3)oc1C)c(=O)n2C	-8
CCOc1ccc(-c2nc(Cn3c(=O)c4c(C(=O)OC)cc(C)nc4n(C)c3=O)c(C)o2)cc1	13
CC(C)C(=O)N1CCc2nc(-c3cnn(C)c3)nc(N(C)C)c2C1	-11
O=C(Cn1c(=O)cc(C(=O)N2CCc3ccccc3C2)c2ccccc21)Nc1cccc(F)c1	6
CN(Cc1ccccn1)C(=O)C1=NOC2(CCN(S(=O)(=O)c3cccc(F)c3)C2)C1 (centres undefined)	-81*
Cc1ccc(S(=O)(=O)NCc2nc(-c3cccc(Cl)c3)oc2C)c(C)c1	68
COc1cccc(-c2nccn2CCc2cnc[nH]2)c1OC	8
COc1ccc(N(Cc2nc(-c3ccccc3OC)oc2C)S(=O)(=O)c2ccc(C)cc2)cc1	-4
O=C(NCc1coc(-c2ccccc2)n1)c1cccc2ccnn12	-80*
CC(C)(C)C(=O)C(Cc1c(F)cccc1Cl)C(=O)C(C)(C)C	-24
Cn1ccc2c(-c3ccccc3C(N)=O)ccnc21	8
O=C(O)COCCN1CCN(C(c2ccccc2)c2ccc(Cl)cc2)CC1 (centres undefined)	18
O=C1NCC(c2ccccc2)Oc2ccccc21 (centres undefined)	-27
COc1ccc(CNc2nc(-c3nnc(-c4cccc(Cl)c4)o3)nc3ccccc23)cc1	-67
Cl/C(=C\n1cncn1)c1ccc(Cl)cc1Cl	-59
COc1ccc(-c2cn(CC[C@@H]3CC[C@@H](NC(=O)c4cnccn4)[C@H](CO)O3)nn2)cc1	-14
Cn1ncc2c(NCc3cc(C(C)(C)C)n[nH]3)nc(C(C)(C)C)nc21	-75*
Cc1nn(Cc2nc(-c3ccc(NC(=O)c4ccc(F)cc4)cc3)oc2C)c(C)c1C	112
CC(C)(C)c1csc(=S)n1CCc1ccc(Cl)cc1	-87*
COC(=O)c1c(NCc2ccccc2)c2cccc(Cl)c2[nH]c1=O	-55
COc1cc2sc(NC(=O)Cc3c(C)noc3C)nc2cc1Cl	-79*
Cc1ccc(NC(=O)Cn2ncc3c(N4CCN(c5ccccn5)CC4)ncnc32)cc1	99
SMILES	Tg IFNy HTS
CCc1ccc(NC(=O)C2CCCN2C(=O)Nc2ccc(C)cc2)cc1 (centres undefined)	18
COc1cc(Nc2nc(SCc3ccc(C(C)(C)C)cc3)nc3ccccc23)cc(OC)c1	-11
CCOc1ccccc1-c1nc(Cc2noc(-c3cccnc3)n2)c(C)o1	-79*
C=CCOCC12CCCOC1CCN(C(=O)N1CCCC1)C2 (centres undefined)	-3
COc1ccc(C(C)NC(=O)c2cn3c(n2)CCCC3)cc1OC (centres undefined)	110
COc1ccc(C(=O)NCCc2csc(-c3ccc(Cl)cc3)n2)cc1OC	15
CCOc1ccc(S(=O)(=O)N2CCc3nc(-c4ccc(OC)cc4)sc3C2)cc1	42
CCc1ccccc1NC(=O)N1CCn2nnc(COc3cccnc3)c2C1	-5
CC(=O)C(C(=O)c1ccc(F)cc1)C1c2ccccc2Oc2ccccc21 (centres undefined)	8
O=c1c(Cl)c(-n2cccn2)cnn1-c1ccc(Cl)cc1Cl	56
Cc1nc(-c2ccc(F)cc2)sc1CCNC(=O)c1ccc(Br)cc1	-81*
CC1CN(CC(=O)NCc2ccc3c(c2)OCO3)Cc2cc(Cl)ccc2O1 (centres undefined)	3
Cc1ccc(-n2cc(CNCCc3cnccn3)c(-c3cccc(C)c3)n2)cc1	-13
Cc1cccc(NC(=O)C(=O)NCCc2csc(-c3cccc(F)c3)n2)c1	-87*
COc1ccc2c(c1)OCC(CN(C)CCCn1nc(C)cc1C)=C2	15
CCOC(=O)c1cn[nH]c1NC(=S)Nc1cccc(C(F)(F)F)c1	-34
Clc1cccc(Cl)c1/C=C/c1ccn[nH]1	-89*
Cc1noc(C)c1C(=O)N1CCCn2cnc(COC(C)C)c2C1	-22
CC(C)N1CC2(COC(C(=O)NCCc3cccnc3)C2)c2ccccc21 (centres undefined)	-12
CCOc1ccc(-c2nc3c(s2)CN(C(=O)Nc2ccc(C)cc2)CC3)cc1	-66
CC1=C(C(=O)NCCC(C)C)C2(CCN(S(=O)(=O)c3cccs3)CC2)OC1=O	30
COc1ccc(C(N)=O)cc1-c1ccc(S(C)(=O)=O)cc1	5
CN(C)CC1(O)CCCN(C(=O)c2cnc3ccccn3c2=O)C1 (centres undefined)	5
C[C@@H]1CN([C@@H](C)CO)C(=O)c2cccc(NC(=O)Nc3ccc(F)cc3)c2O[C@H]1CN(C)S(=O)(=O)c1ccc(Cl)cc1	-53
CC(C)[C@H]1c2ccc(F)cc2CC[C@@]1(CCN(C)CCCc1nc2ccccc2[nH]1)OC(=O)C1CC1	-86*
SMILES	Tg IFNy HTS
COc1cccc(-c2ccc3ccc(-n4ccc(C(=O)NCCc5cccnc5)n4)n3c2)c1	-32
Cc1ccc(NC(=O)c2c(O)c3cccnc3n(-c3cccc(F)c3)c2=O)c(F)c1	-4
COc1ccccc1-c1nc(Cn2nnc(C(=O)Nc3cc(Cl)ccc3C)c2C)c(C)o1	12
FC(F)(F)c1cccc(NC(=S)Nc2csc(C(F)(F)F)c2-c2ccccc2)c1	-97*
O=C(Nc1cc(C(F)(F)F)cc(C(F)(F)F)c1)NC1CCc2ccccc2O1 (centres undefined)	-82*
COc1cccnc1C(=O)N1CCOC(c2ccc(Cl)c(Cl)c2)C1 (centres undefined)	-6
Cc1ccc(CC(=O)N2CCC3(CC2)Nc2cc(F)ccc2-n2cccc23)cc1	39
COc1cccc(-c2ncc(CN3CCC(O)(CO)CC3)s2)c1	11
Cc1csc2c(N3CCC(O)(CO)CC3)ncnc12	2
COc1cc2c(cc1C1CC(=O)Nc3[nH]ncc31)CCC2 (centres undefined)	4
Cc1cccnc1[C@H](C)NC(=O)c1cccc(CC2CCNCC2)c1	12
c1ccc(CCc2nc(C3CCOCC3)n(-c3ccccn3)n2)cc1	-2
CCOC(=O)CNc1nc(C(C)(C)C)nc2c1cnn2C	-4
CCOc1ccccc1-c1nc(Cn2ccn3nc(-c4ccc(CC)cc4)cc3c2=O)c(C)o1	i
CC(=O)N1CCC(C(=O)NCc2ccccc2)(N(Cc2cccnc2)C(=O)c2ccc(Br)cc2)CC1	-10
CC(=O)N1CCC2(CC1)OC(=O)C(C)=C2C(=O)NCCCN1CC(C)CC(C)C1 (centres undefined)	17
O=C(CC1N=C2c3ccccc3N=C(SCc3cc(=O)n4cc(Cl)ccc4n3)N2C1=O)NCc1ccccc1 (centres undefined)	4
CC(=O)OCC(=O)[C@H]1CC[C@H]2[C@@H]3CC=C4C[C@@H](O)CC[C@]4(C)[C@H]3CC[C@]12C	-35
CCCC(=O)N1CCCN(c2nc(N)c3cc(OC)c(OC)cc3n2)CC1	19
CC(=O)O[C@H]1C[C@@H](OC(C)=O)C(C)(C)C2CC(=O)[C@]3(C)C(CC[C@@]4(C)[C@H](C(=O)O)OC(=O)C5OC543)[C@]21C (some centres undefined)	7
Cn1c(=O)n(C)c2cc(CNc3nccc(N4CCCC(O)C4)n3)ccc21 (centres undefined)	-6
COc1ccccc1N1CCN(C(=S)c2ccccc2OC(F)(F)F)CC1	-27
O=C(c1ccco1)N1C[C@H]2OC(=O)N(CCCN3CCOCC3)[C@H]2C1	2
CN(C)Cc1cn2c(n1)CN(C1CCOC1)CC2 (centres undefined)	14
Cc1c(C)c(C)c(S(=O)(=O)Nc2cc(C(C)(C)C)nn2-c2ccccc2)c(C)c1C	-67
CC(C)N1CC2(CCN(Cc3cccnc3)CC2)CC1COCC1CC1 (centres undefined)	-4
